Assay outcomes as filed in PubChem BioAssay.
These entries were drawn from the full list.
aSyn 5UTR act: Activators via SNCA 5'UTR binding, MLPCN | alpha-synuclein 5'UTR reporter, activators screen | 7.1% of 300,000 active | activity score, % (tested at 7.5 µM), hits read low; in the data active means activity score below about -60%
A number is an active result; . = inactive.

SMILES | aSyn 5UTR act
O=C(Nc1ccc(CN2CCOCC2)cc1)c1ccc(Br)o1 | -103.8
CCOC(=O)c1ccc(NC(=O)c2nn(C)cc2Br)cc1 | -204.1
CCOC(=O)c1cc(-c2ccc(OC)cc2)n[nH]1 | -72.8
CCc1ccc2nc(N3C(=O)C(O)=C(C(=O)c4ccco4)C3c3cccs3)sc2c1 (stereo not given) | -102
Cc1nn(-c2ccccc2)c(C)c1C(=O)Oc1ccccc1 | -115
Cc1noc(C)c1C(=O)OCC(=O)c1cc(C)n(Cc2ccccc2Cl)c1C | -98.3
COC(=O)C(Cc1ccc(OC(=O)c2ccc(C(F)(F)F)cc2)cc1)N1Cc2ccccc2C1=O (stereo not given) | -137
CC1CCCN(c2ccc(C(=O)NCC3CCCO3)cn2)C1 (stereo not given) | -88
CCOC(=O)Nc1ccc2nc(N3CCCCCC3)sc2c1 | -313
O=S(=O)(c1ccc(NC(=S)NCc2cccnc2)cc1)N1CCCCC1 | .
CS(=O)(=O)c1sc(C#N)c2c1C(=O)CC(c1ccccc1)C2 (stereo not given) | .
O=c1c(C=Nc2cccc(C(F)(F)F)c2)c[nH]n1-c1cccc(Cl)n1 | -64.6
Cc1ccc(NC(=O)c2ccc3c(=O)n4c(nc3c2)CCCCC4)nc1 | -71.7
COc1ccccc1C(=O)NNC(=O)c1cccc([N+](=O)[O-])c1 | -62
COC(=O)c1ccc(NC(=O)CN(c2ccc(OC)cc2)S(C)(=O)=O)cc1 | -176
O=C(Nc1ccc(Cl)c(Cl)c1)N1CC=CCC1 | -122
Cc1ccc2nc(COc3ccc(Cl)cc3)cc(=O)n2c1 | -108.5
CS(=O)(=O)N1CCc2cc(C(=O)Nc3ccccc3Cl)ccc21 | -95.6
COc1ccc(OC(=O)c2cnn(-c3ccccc3)c2C)cc1 | -222
CC1CCC(NC(=O)CCNS(=O)(=O)c2ccccc2)CC1 (stereo not given) | -62
COc1ccc(C2CC(c3ccccc3OC(=O)/C=C/c3ccccc3)=NN2C(C)=O)cc1 (stereo not given) | -68.7
Cc1ccc(S(=O)(=O)CCSc2n[nH]c(=O)n2-c2ccc3c(c2)OCCO3)cc1 | -72
Cn1c(SCC(=O)NCC2CCCO2)ncc(C(=O)Nc2ccc(Cl)cc2)c1=O (stereo not given) | -72
COc1ccc(-c2noc(CSc3ccccc3)n2)cc1OC | -113.5
CCOC(=O)N/N=C/c1ccccc1F | -135.4
SMILES | aSyn 5UTR act
CCn1c(=O)c2cc(C(=O)NCCCOC)sc2c2ccccc21 | -85
O=C(Nc1ccc(Cc2ccncc2)cc1)C1CCC(N2C(=O)C3C4C=CC(C5CC45)C3C2=O)CC1 (stereo not given) | -62
Cc1cccn2c(=O)c(C=Nc3ccc(Cl)cc3)c(NCCO)nc12 | -90.9
COC(=O)c1c(C)[nH]c(C(=O)CSc2ccc(Cl)cc2)c1C | -134
Cc1nc2ccc(NC(=O)Cc3ccccc3F)cc2s1 | -175
Cn1cc(SCC(=O)Nc2nccs2)c2ccccc21 | -165.1
O=C(Nc1ccc(NC(=O)c2ccco2)cc1)c1ccco1 | -109.3
Oc1ccccc1C=Nc1ccccc1-c1nc2ccccc2[nH]1 | -123
COC(=O)c1sc(NC(=O)/C=C/c2ccc(C)cc2)nc1C | -71
O=C(CCN1C(=O)/C(=C\c2ccccc2F)SC1=S)N1CCCCC1 | -117
COc1cc2ccccc2cc1C(=O)N/N=C/c1ccc2c(c1)OCO2 | -163
CCOC(=O)c1csc(-c2ccc3c(c2)CCO3)n1 | -109.5
O=C(Nc1ccc(Cl)c(Cl)c1)Nc1ccc(N2CCCC2)c(S(=O)(=O)Nc2ccccc2Cl)c1 | .
O=C(NC1CCCCCCC1)c1ccc(F)cc1 | -197.0
CCOC(=O)c1sc(=NC(=O)c2ccccc2Br)n(C)c1C | -101.0
O=C(Nc1nccs1)c1ccc(NC(=O)c2ccco2)cc1 | -141.5
CCN(CC)c1ccc(C(=O)OCc2cc(=O)oc3cc(O)ccc23)cc1 | .
CCOC(=O)c1sc(-c2ccccn2)nc1C | -125.5
Cc1cccc(CN2C(=O)/C(=C\c3ccc(C(=O)NCCCN4CCN(C)CC4)cc3)Oc3ccccc32)c1 | .
CCc1ccc2c(c1)/C(=N/N(C)C(=S)NC)C(=O)N2 | -70.9
CCC(=O)N1CCN(c2ccc(NC(=O)c3ccco3)cc2)CC1 | -93.6
O=C(N/N=C/c1ccc2c(c1)OCO2)c1cccc2ccccc12 | -109
Cc1ccc2nc(-c3ccc(NC(=O)CN4CCN(C(=O)c5ccco5)CC4)cc3)sc2c1 | -176.9
C/C(=N\Nc1nc(C(C)(C)C)cs1)c1ccc(O)cc1 | -107.3
Cc1cc(C(=O)OCC(=O)NCc2ccco2)c(C)n1-c1ccc(F)cc1 | .
SMILES | aSyn 5UTR act
CC(C)c1ccc(NC(=O)[C@H](Cc2c[nH]c3ccccc23)NC(=O)[C@@H]2Cc3ccccc3CN2)cc1 | .
Cn1c(O)c(N=Nc2ccccc2[N+](=O)[O-])c2ccccc21 | -64.7
COc1ccc(Sc2nnc(Cc3ccccc3)c3ccccc23)cc1 | -72.7
O=c1c2[nH]c3ccccc3c2ncn1CCC1=CCCCC1 | -121
CC(/C=N/Nc1nnc2c(n1)[nH]c1ccccc12)=C\c1ccco1 | -165.3
CN(c1ccc(C(=O)Nc2ccccn2)cc1)S(=O)(=O)c1ccccc1 | -133
C/C(=N\NC(=O)c1ccccc1)c1ccc2c(c1)OCO2 | -118
COc1ccc(C(=O)NCCC2=CCCCC2)cc1OC | -81
Cc1nn(C)c(C)c1/C=C(/C(=O)C(C)(C)C)n1cncn1 | .
C/C(=N\NC(=O)c1c(Cl)cnn1C)c1cccc(NC(=O)COc2ccccc2)c1 | -88
Cc1cc(OCc2nc(-c3cccnc3)no2)c(C)cc1Br | -68
COc1cc(NC(=O)CN2CCC(C)CC2)c(C)cc1[N+](=O)[O-] | -81.7
CC(C)C(=O)Nc1cccc(NC(=S)NC(=O)c2cccs2)c1 | -125.8
COc1ccc2nc(N3CCOCC3)cc(C)c2c1 | -79
Cc1ccc(C2C=NN(c3ccccc3)C2=O)cc1 (stereo not given) | -64
